These results are taken from PubChem BioAssay (NCI).

Test in all cases: NCI-60 one-dose screen, 48 h (100 = growth as untreated, 0 = no growth, -100 = all killed)
Conditions in all cases: 10 µM unless noted

Test [1] has as its system NCI-H23 lung.
For test [2], the system named is NCI-H226 lung.
For test [3], the system named is NCI-H322M lung.
For test [4], the system named is HOP-62 NSCLC.
Test [5] concerns NCI-H460 lung.
Test [6] deals with HOP-92 NSCLC.
Test [7] deals with NCI-H522 lung.
Test [8] relates to A549/ATCC NSCLC.
Test [9] relates to 786-0 renal.
Test [10] relates to COLO 205 colon.
Test [11] deals with DU-145 prostate.
The test system of test [12] is K-562 leukemia.
Test [13] concerns MALME-3M melanoma.
Test [14] deals with MDA-MB-231 breast.
For test [15], the system named is RXF 393 renal.
In test [16] the test system is SF-268 CNS.
Test [17] relates to SF-295 CNS.
Test [18] relates to SF-539 CNS.
The test system of test [19] is UACC-257 melanoma.
For test [20], the system named is M14 melanoma.

Compounds without any hit were thinned out: in the full panel of roughly 83,000, 20% have a hit.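 Step 1: grow cells in 96-well plates. Step 2: add test compound at a single concentration. Step 3: incubate 48 h. Step 4: record percent growth.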 A number with no mark means an inactive call. Activity calls are given as the source filed them. The calls were made as follows: active = growth percent below 10; inactive = the rest.

As to `C1=C2CCCC3=Cc4ccccc4OC23Oc2ccccc21`, the growth in test [1] was 42.3%; in test [2] it was 56.4%; in test [3], 50.8%; in test [4] it was 41.6%; in [5], 13.5%; in test [6], 61.4%. For the same compound, the growth was 3.9% (active) in test [7]; 32.7% in test [8]; 26.4% in [9]; 25.4% in [10]; 28.1% in test [11]; 15.3% in [12]. Also, the growth in [13] was 56.8%; in [14], 43.5%; in test [15], 9.77% (active); in test [16], 31.6%; in test [17] it was 11.3%; in test [18], 7.81% (active). Also, the growth in test [19] is 40.1%; in test [20], 19.2%.

For `COc1ccc2c(c1)c(-c1nc(-c3cn(C)c4ccncc34)cs1)cn2C`, the growth in [1] was 92.2%; in test [2], 113%; in [3] it was 95.7%; in test [4] it was 94.7%; in test [5], -64.5% (active); in test [6], 81.8%. Moreover, the growth in test [7] was 87.3%; in test [8] it was 2.44% (active); in test [9] it was 84.8%; in [10], 92.6%; in [11], -21.9% (active); in test [12], -48.9% (active). For the same compound, the growth was -53.6% (active) in test [13]; -61.2% (active) in [14]; -91.7% (active) in test [15]; 88.5% in test [16]; 55.3% in test [17]; 57.4% in test [18]. Further, the growth in test [19] is 114%; in test [20], -90.3% (active).

Consider `O=C(CSc1nnc(-c2ccc(Cl)c(Cl)c2)n1-c1ccccc1)Nc1ccc(C(=O)/C=C/c2ccc(Cl)cc2)cc1`, for which the growth in test [1] is 95.4%; in test [2] it was 89.1%; in [3], 96.9%; in [4], 91.1%; in test [5] it was 99.5%; in [6] it was 80.7%. For the same compound, the growth in test [7] was 64.7%; in test [8] it was 68.9%; in [9] it was 88.6%; in [10], 93.3%; in test [11], 98.3%; in [12], 81.9%. Moreover, the growth is 94.6% in [13]; 86.5% in test [14]; 92.1% in test [15]; 92.2% in [16]; 98.2% in test [17]; 97.9% in [18]. Moreover, the growth in test [19] is 77.3%; in test [20], 82.2%.

`Clc1ccc(C2=Nn3c(nnc3-c3cc(Cl)cc(Cl)c3Cl)SC2)cc1`: the growth in test [1] was 65.8%; in [2], 75.3%; in test [3], 71.4%; in [4] it was 16.2%; in [5], 16.4%; in test [6] it was 55.6%. The growth in test [7] was 21.4%; in test [8], 58.2%; in test [9], 3.83% (active); in test [10] it was 40.5%; in test [11] it was -16.6% (active); in [12] it was 12.4%. For the same compound, the growth in [13] was 44.4%; in test [14], 65.3%; in [15], 66.2%; in test [16], 35%; in test [17] it was 14.8%; in [18], 72.9%. The growth in test [19] is 71.5%; in test [20], 11.7%.

Turning to `Cc1cccc(CN(Nc2ccccc2)c2ccccc2)n1`, the growth is 104% in [1]; 103% in [2]; 96.7% in test [3]; 99.8% in [4]; 101% in test [5]; 65% in test [6]. Moreover, the growth in test [7] was 103%; in test [8], 93.1%; in test [9], 107%; in test [10], 111%; in test [11] it was 107%; in [12] it was 87.5%. Also, the growth in test [13] is 89.8%; in test [14], 118%; in test [15], 96.3%; in test [16] it was 101%; in [17], 118%; in test [18], 96.6%. Moreover, the results for the growth in test [19] and in test [20] were 98.7% and 105%, respectively.

Consider `COc1ccc(NC(=O)CSc2oc(-c3ccccc3)nc2S(=O)(=O)c2ccc(Cl)cc2)c(OC)c1`, for which the growth in test [1] was 73%; in test [2] it was 1.45% (active); in test [3] it was 83%; in test [4], 51%; in test [5], 44.7%; in test [6], 39.6%. Moreover, the growth is 41.4% in test [7]; 49.2% in test [8]; 35.7% in test [9]; 82.4% in test [10]; 83.1% in test [11]; 67.4% in test [12]. For the same compound, the growth in [13] was 57.6%; in test [14], 47.5%; in [15] it was 16.3%; in test [16], 47.1%; in test [17], 53.6%; in [18], 0.354% (active). Further, the growth in test [19] is 40.7%; in [20], 77.3%.

`O=[N+]([O-])c1ccc(N/N=C\c2cc(Cl)ccc2O)nc1`: the growth is 32.7% in test [1]; 100% in test [2]; 30.4% in test [3]; 45.6% in test [4]; 12.8% in test [5]; 59.7% in test [6]. Also, the growth in test [7] is 31.3%; in test [8] it was 50.4%; in test [9], 34%; in test [10], 50.1%; in test [11] it was 39.4%; in [12], 17.8%. The growth was 25.6% in [13]; 48.8% in test [14]; 50.2% in test [15]; 33.3% in test [16]; 29.9% in [17]; 29.8% in test [18]. The growth in [19] was 30.2%; in [20], 17.1%.
